Data reported in publication PMC4552634, “A New Set of Chemical Starting Points with Plasmodium falciparum Transmission-Blocking Potential for Antimalarial Drug Discovery” (PLoS ONE, 2015).
Like-named read-outs stand apart in the source and are kept apart here. The campaign covered roughly 13,000 compounds. About 3,200 (25%) showed an effect of 50% or more. Some of the results follow.

Tested on: P. falciparum stage V gametocytes
Design: BacTiter-Glo ATP luminescence viability of purified stage V gametocytes in 384-well plates, per cent inhibition versus DMSO
Conditions: 48 h, 5 µM, inhibitor

Structure (SMILES): CNc1ccc(CNCc2ccc(-c3ccc(-c4nc5ccc(F)cc5[nH]4)cc3)cc2)cc1 [TCMDC-132980]
- % Inhibition: -78.33%

Structure (SMILES): FC(F)(F)c1ccc2[nH]c(-c3ccc(-c4cccc(CNCc5cnn(-c6ccccc6)n5)c4)s3)nc2c1.O=C(O)C(F)(F)F [TCMDC-132968]
- % Inhibition: -47.17%

Structure (SMILES): Cc1ccc(C)c(S(=O)(=O)Nc2ccc(Br)cc2C(=O)Nc2cccc(C(F)(F)F)c2)c1 [TCMDC-141482]
- % Inhibition: 10.24%

Structure (SMILES): c1ccc2c(c1)ncn2-c1ccnc(Nc2ccncc2)n1 [TCMDC-138908]
- % Inhibition: 15.51%

Structure (SMILES): CCCN(c1ccc(C(F)(F)F)cc1[N+](=O)[O-])S(=O)(=O)C(c1ccccc1)c1ccc(C(F)(F)F)cc1[N+](=O)[O-] (stereo not drawn) [TCMDC-132114]
- % Inhibition: 11.09%

Structure (SMILES): COc1cc(OC)c(NC(=O)C2c3ccccc3C(=O)N(CC(C)C)C2c2cccs2)cc1Cl (stereo not drawn) [TCMDC-124760]
- % Inhibition: 55.1%

Structure (SMILES): Cc1cc(SC(C)(C)C)cc2c(Cl)c(C(N)=O)cnc12 [TCMDC-135415]
- % Inhibition: 114.9%

Structure (SMILES): c1cc(OCCN2CCCC2)ccc1CNC1CCN(CC2CCCCC2)CC1 [TCMDC-141656]
- % Inhibition: 42.11%

Structure (SMILES): COc1ccc(F)cc1-c1cccc(CNC2CCN(CC3Cn4c(=O)ccc5ccc(F)c3c54)CC2)c1 (stereo not drawn) [TCMDC-134406]
- % Inhibition: -45.9%

Structure (SMILES): COc1ccc2nccc([C@@H](O)CN3CCC(NCc4ccc5c(c4)NC(=O)CO5)CC3)c2c1 [TCMDC-140793]
- % Inhibition: 20.76%

Structure (SMILES): O=C(/C=C/c1ccc(Cl)c(Cl)c1)NCCCCCN1CCC(NC(=O)NC2CCCCCC2)CC1 [TCMDC-135698]
- % Inhibition: -24.64%

Structure (SMILES): O=C(N1CCN(c2ccc(C(F)(F)F)cc2[N+](=O)[O-])CC1)C(Cl)(Cl)Cl [TCMDC-124371]
- % Inhibition: -2.22%

Structure (SMILES): Cc1cccc2nc(-c3cccc(-c4ccc(C(=O)N5CCCCC5C(C)O)cc4)c3)[nH]c12 (stereo not drawn) [TCMDC-132336]
- % Inhibition: 92.31%

Structure (SMILES): O=C(NC1CCN(c2ccnc3cc(Cl)ccc23)C1)c1ccccc1F (stereo not drawn) [TCMDC-133660]
- % Inhibition: -3.046%

Structure (SMILES): O=C(NC1CCC(CN2CCC(c3c[nH]c4ccccc34)CC2)CC1)c1cc2ccccc2s1 (stereo not drawn) [TCMDC-139722]
- % Inhibition (% Inhibition): 56.81%

Structure (SMILES): CC(C)CC1c2[nH]c3ccccc3c(=O)c2CN1C(=O)OC(C)(C)C (stereo not drawn) [TCMDC-134513]
- % Inhibition: 44.74%

Structure (SMILES): Cc1cccc2[nH]c(-c3cccc(-c4cccc(NC(=O)c5csnn5)c4)c3)nc12 [TCMDC-136904]
- % Inhibition: 82.61%

Structure (SMILES): O=C(NCCCN1CCCC1=O)c1cnc(N2CCC(Oc3ccccc3)CC2)c(Cl)c1 [TCMDC-134054]
- % Inhibition: 50.82%

Structure (SMILES): O=C(NCCCN1CCC(N2CCCCC2)CC1)c1ccc2nc(N3CCCCC3)sc2c1 [TCMDC-124404]
- % Inhibition: 56.64%

Structure (SMILES): COc1cccc2cc(C(=O)N[C@@H](CC(C)C)C(=O)N[C@H](C=NNC(=O)OC(C)(C)C)Cc3ccccc3)oc12 [TCMDC-136073]
- % Inhibition: -20.59%

Structure (SMILES): O=C(OCc1ccccc1)N1CCc2c([nH]c3ccccc23)C1CCC(F)(F)F (stereo not drawn) [TCMDC-134555]
- % Inhibition: -59.21%

Structure (SMILES): Cc1sc(C)c(C(F)(F)F)c1CNCCCNc1cc(=O)c2ccccc2[nH]1 [TCMDC-140766]
- % Inhibition: -57.97%

Structure (SMILES): O=C(Nc1ccc2c(c1)CCN2C1CCN(Cc2cc(F)cc(F)c2F)C1)c1ccco1 (stereo not drawn) [TCMDC-135071]
- % Inhibition: -23.05%

Structure (SMILES): Oc1cc(-c2nc(C3(CNCc4ccc(Cl)cc4)CCCCC3)[nH]c2-c2ccncc2)ccc1Cl [TCMDC-141155]
- % Inhibition: -6.27%

Structure (SMILES): COc1cc(NC(=O)/C=C/c2ccc(-c3ccccc3)cc2)ccc1OCCN(C(C)C)C(C)C [TCMDC-139961]
- % Inhibition: -1.594%

Structure (SMILES): CNC(=O)c1ccc2nc(-c3ccc(-c4ccccc4)cc3)n(CC3CCN(CC4CCCC4)CC3)c2c1 [TCMDC-136523]
- % Inhibition: 25.32%

Structure (SMILES): CSc1ccc(NC(=O)Nc2cc(C)nc3ccccc23)cc1Br [TCMDC-139874]
- % Inhibition: -51.95%

Structure (SMILES): CC(Oc1ccc(Cl)cc1)C(=O)Nc1cc(C(F)(F)F)ccc1-n1cncn1 (stereo not drawn) [TCMDC-125023]
- % Inhibition: 17.82%

Structure (SMILES): COc1ccc2nccc([C@@H](O)CN3CCC(NCc4cc5cc(Cl)ccc5[nH]4)CC3)c2c1 [TCMDC-140697]
- % Inhibition: 66.18%

Structure (SMILES): O=C(Nc1ccc2c(c1)CCC2)N[C@H]1CCN(CCCCCNC(=O)C2CC2c2ccc(Cl)c(Cl)c2)C1 (stereo partly drawn) [TCMDC-136264]
- % Inhibition: 5.581%

Structure (SMILES): COc1cccc(CN2CCC3(CC2)CN(C(=O)Nc2ccc(Cl)c(Cl)c2)C3)c1 [TCMDC-136484]
- % Inhibition: -4.115%

Structure (SMILES): COc1ccccc1NC(=O)Nc1cccc(-c2cccc(-c3nc4c(C)cccc4[nH]3)c2)c1 [TCMDC-133204]
- % Inhibition: -4.891%

Structure (SMILES): COc1ccc2ncc(C)c(CCN3CCC(NCc4ccc5c(n4)NC(=O)CS5)CC3)c2c1 [TCMDC-134648]
- % Inhibition: 44.1%

Structure (SMILES): O=C(NC1CCC(CN2CCC(c3c[nH]c4ccccc34)CC2)CC1)c1cc2ccccc2s1 (stereo not drawn) [TCMDC-139710]
- % Inhibition (% Inhibition): -31.58%

Structure (SMILES): COc1ccc(-n2ccnc2SCC(=O)Nc2cc(Cl)ccc2OC)c(OC)c1 [TCMDC-125135]
- % Inhibition: -9.787%

Structure (SMILES): Nc1cc(-c2cccc(Cl)c2)nn1-c1ccnc2cc(Cl)ccc12 [TCMDC-134027]
- % Inhibition: -29.85%

Structure (SMILES): CCN(CC)CCOc1ccc(C(O)(C#CC(O)(c2ccc(OCCN(CC)CC)cc2)c2ccc([N+](=O)[O-])cc2)c2ccc([N+](=O)[O-])cc2)cc1 (stereo not drawn) [TCMDC-137201]
- % Inhibition: 116.9%

Structure (SMILES): O=C(CCn1cncn1)N1CCCC(c2[nH]c3ccccc3c2-c2ccncc2)C1 (stereo not drawn) [TCMDC-125377]
- % Inhibition: -42.34%

Structure (SMILES): CC(C)(C)c1ccc(C(=O)Nc2cccc(Nc3c(C(=O)NCc4cccc(C(F)(F)F)c4)cnc4c(O)cccc34)c2)cc1.O=C(O)C(F)(F)F [TCMDC-139610]
- % Inhibition: 57.39%

Structure (SMILES): Cc1ccc2c(O)c([N+](=O)[O-])c(=O)[nH]c2c1 [TCMDC-131383]
- % Inhibition: 0.04547%

Structure (SMILES): CCCCCCNC(=O)C1Cc2c([nH]c3ccc(Br)cc23)C2(CCN(Cc3ccccc3)CC2)N1 (stereo not drawn) [TCMDC-141181]
- % Inhibition: 96.4%

Structure (SMILES): CN(C)Cc1ccc(-c2ccc(NC(=O)c3ccc4c(=O)n(Cc5ccoc5)cnc4c3)cc2)cc1 [TCMDC-132368]
- % Inhibition: 79.58%

Structure (SMILES): CO/C(=C\C=C\c1cc2cc(Cl)c(Cl)cc2[nH]1)C(=O)NCCCN1CCN(c2cccc(CCO)c2)CC1 [TCMDC-139549]
- % Inhibition: -37.75%

Structure (SMILES): Cc1[nH]c(C)c(C2CCC(c3ccc(Cl)cc3)CC2)c(=O)c1Cl (stereo not drawn) [TCMDC-137423]
- % Inhibition: 63.6%

Structure (SMILES): CCCCc1cc(NCC)nc(Nc2cccc(OC)c2)n1 [TCMDC-133993]
- % Inhibition: 0.878%

Structure (SMILES): COc1cc2c(cc1OC)CN(CCCCc1ccc(NC(=O)c3cc(Cl)cc(Cl)c3)cc1)CC2 [TCMDC-138174]
- % Inhibition: -15.17%

Structure (SMILES): CN1CCC(NCc2ccc(-c3ccc(S(=O)(=O)NC4CCC4)s3)cc2)CC1 [TCMDC-132232]
- % Inhibition: 57.53%

Structure (SMILES): COc1ccccc1N1CCN(c2cccc(F)c2C#N)CC1 [TCMDC-124862]
- % Inhibition: -55.85%

Structure (SMILES): CS(=O)(=O)c1ccc(CNCc2cccc(-c3cccc(-c4nc5cc(C(F)(F)F)ccc5[nH]4)c3)c2)cc1.O=C(O)C(F)(F)F [TCMDC-132899]
- % Inhibition: -4.854%

Structure (SMILES): O=C(Nc1ccc(OC2CCN(CC3CC3)CC2)c(Cl)c1)c1ccc2ncccc2c1 [TCMDC-134273]
- % Inhibition: 41.88%

Structure (SMILES): COc1ccc2nc(C)cc(NC3Cc4ccccc4C3)c2c1.Cl [TCMDC-138978]
- % Inhibition: 40.25%

Structure (SMILES): COc1cc(F)c2ncc(Cl)c([C@@H](O)CN3CCC(NCc4ccc5c(n4)NC(=O)CO5)CC3)c2c1 [TCMDC-135488]
- % Inhibition: 20.51%

Structure (SMILES): N#Cc1ccc(NC(=NCc2ccc(Cl)cc2Cl)Nc2cccc(Cl)c2Cl)c(O)c1 [TCMDC-140224]
- % Inhibition: -0.417%

Structure (SMILES): COc1ccc(Cl)cc1N1CCN(CCCNC(=O)c2ccc(-c3nc4ccncc4[nH]3)c(Br)c2)CC1 [TCMDC-140145]
- % Inhibition: -23.34%

Structure (SMILES): O=C(/C=C/c1ccccc1Cl)Nc1ccc(Br)c(OCCN2CCN(CCN3CCCC3)CC2)c1 [TCMDC-140961]
- % Inhibition: 38.25%

Structure (SMILES): O=C(/C=C/c1ccc(Cl)c(Cl)c1)NCCCCCN1CCC(NC(=O)c2ccc(F)c(F)c2)CC1 [TCMDC-135838]
- % Inhibition: -28.53%

Structure (SMILES): CC(C)CN1CCC(N(C)c2cc(NC(=O)c3cccc(F)c3)ccn2)CC1 [TCMDC-135022]
- % Inhibition: -32.51%

Structure (SMILES): CN(C)CCCNCc1ccc(-c2ccc(C(F)(F)F)cc2)cc1 [TCMDC-140011]
- % Inhibition: 92.27%

Structure (SMILES): CN1CCc2ccc(NC(=O)Nc3ccc(Cl)c(Cl)c3)cc2C1 [TCMDC-133728]
- % Inhibition: 0.1652%

Structure (SMILES): N#Cc1cc([N+](=O)[O-])ccc1-n1nc(-c2cccc(Cl)c2)n(Cc2ccco2)c1=S [TCMDC-134717]
- % Inhibition: 102.9%

Structure (SMILES): CCOC(=O)c1ccc(NC(=O)Nc2cccc(-c3ccc(-c4nc5ccccc5[nH]4)cc3)c2)cc1 [TCMDC-133266]
- % Inhibition: -19.34%

Structure (SMILES): COc1cccc(NC(=O)[C@H](C(C)C)n2c(=O)[nH]c3ccccc3c2=O)c1 [TCMDC-125133]
- % Inhibition: 96.89%

Structure (SMILES): CC(C)(C)NCCN(Cc1ccc(-c2ccc(C(F)(F)F)cc2)cc1)C(=O)Cn1c(CCc2cccc(F)c2F)nc(=O)c2ccccc21 [TCMDC-141080]
- % Inhibition: 105.1%

Structure (SMILES): O=C(/C=C/c1ccc(Cl)c(Cl)c1)NCCCCCN1CCC(NC(=O)Nc2ccc(Cl)c(C(F)(F)F)c2)CC1 [TCMDC-135730]
- % Inhibition: 1.176%

Structure (SMILES): Cc1ccc(NC(=O)c2cccc(CN3CCCN(Cc4cccc(O)c4)CC3)c2)cc1 [TCMDC-135961]
- % Inhibition: 28.04%

Structure (SMILES): O=C(/C=C/c1ccc(Cl)c(Cl)c1)NCCCCCN1CCCC(CCCNC(=O)Nc2ccc(C(F)(F)F)cc2)C1 (stereo not drawn) [TCMDC-139517]
- % Inhibition: 56.6%
